TDP1 block – qHTS Assay for Inhibitors of Tyrosyl-DNA Phosphodiesterase (TDP1); Potency, µM (titrated, usually from 130 µM), for inactives: at the highest dose activity change, negative = inhibition, actives largely listed as inhibitors; recombinant TDP1, AlphaScreen DNA substrate cleavage; AID 485290, 2010; Tyrosyl-DNA phosphodiesterase 1 (Homo sapiens), Q9NUW8; actives 0.28% (n = 350,000); further: on the % scale 0 is the no-effect control and ±100 the full control effect; nearly all actives have a fitted effect of over 40% in size
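AlphaScreen read-out: signal falls as enzyme removes the 3' tyrosine-FITC from a 5'-biotinylated DNA oligo (15 nM, 5 min, RT). Enzyme was E. coli-made recombinant Tdp1 at 1 nM, exposed to compound for 15 min beforehand; beads 10 ug/ml, 10 min.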
POLH inh – qHTS for Inhibitors of Polymerase Eta; DNA polymerase eta (Homo sapiens), Q9Y253; Potency, µM (titrated, usually from 114 µM), for the others: at the highest dose activity change, negative = inhibition, usual class: inhibitors; recombinant Pol eta, fluorescent DNA replication assay; AID 588591, 2011; actives 1.2% (n = 390,000); further: on the % scale 0 is the no-effect control and ±100 the full control effect
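Pol eta at 10 nM preincubated with compounds 15 min at room temperature; reaction started with fluorescent substrate (50 nM final) and read kinetically at 0 and 10 min.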
Pol kappa inh – qHTS for Inhibitors of Polymerase Kappa; DNA polymerase kappa (Homo sapiens), Q9UBT6; purified Pol kappa, fluorescent DNA synthesis assay, 10 min; Potency, µM (top dose mostly 107 µM), for inactives: at the top dose activity, negative = inhibition, usual class: inhibitors; actives 0.53% (n = 400,000); AID 588579, 2011; further: on the % scale 0 is the no-effect control and ±100 the full control effect
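Fluorescent qHTS in 1536-well format: enzyme (10 nM) and compound sat 15 min at room temperature before 50 nM substrate (final) was added. Signal taken at 0 and 10 min; no-enzyme buffer wells were negative controls.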
FEN1 inhibitor – qHTS Assay for the Inhibitors of Human Flap endonuclease 1 (FEN1). P39748. Recombinant FEN1 flap cleavage, fluorescence, 15 min. Potency, µM (highest dose often 114 µM), for the others: top-dose activity change, negative = inhibition, hits mostly inhibitors. actives 0.35% (n = 390,000); further: on the % scale 0 is the no-effect control and ±100 the full control effect; nearly all actives have a fitted effect of over 65% in size
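In this screen, 50 nM flap DNA substrate was added to 10 nM FEN1 pretreated with compound for 15 min at room temperature; cleavage was followed with reads at 0 and 15 min, and Hill fitting gave concentration–response parameters.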
Pol iota inh – qHTS for Inhibitors of Polymerase Iota. DNA polymerase iota (Homo sapiens), Q9UNA4. Pol iota fluorescent replication assay, 10 min. Potency, µM (highest dose often 115 µM), without a hit: top-dose activity, negative = inhibition, actives largely listed as inhibitors. actives 1% (n = 390,000). AID 588590, 2011
Target sequence (Q9UNA4 whole entry, looked up): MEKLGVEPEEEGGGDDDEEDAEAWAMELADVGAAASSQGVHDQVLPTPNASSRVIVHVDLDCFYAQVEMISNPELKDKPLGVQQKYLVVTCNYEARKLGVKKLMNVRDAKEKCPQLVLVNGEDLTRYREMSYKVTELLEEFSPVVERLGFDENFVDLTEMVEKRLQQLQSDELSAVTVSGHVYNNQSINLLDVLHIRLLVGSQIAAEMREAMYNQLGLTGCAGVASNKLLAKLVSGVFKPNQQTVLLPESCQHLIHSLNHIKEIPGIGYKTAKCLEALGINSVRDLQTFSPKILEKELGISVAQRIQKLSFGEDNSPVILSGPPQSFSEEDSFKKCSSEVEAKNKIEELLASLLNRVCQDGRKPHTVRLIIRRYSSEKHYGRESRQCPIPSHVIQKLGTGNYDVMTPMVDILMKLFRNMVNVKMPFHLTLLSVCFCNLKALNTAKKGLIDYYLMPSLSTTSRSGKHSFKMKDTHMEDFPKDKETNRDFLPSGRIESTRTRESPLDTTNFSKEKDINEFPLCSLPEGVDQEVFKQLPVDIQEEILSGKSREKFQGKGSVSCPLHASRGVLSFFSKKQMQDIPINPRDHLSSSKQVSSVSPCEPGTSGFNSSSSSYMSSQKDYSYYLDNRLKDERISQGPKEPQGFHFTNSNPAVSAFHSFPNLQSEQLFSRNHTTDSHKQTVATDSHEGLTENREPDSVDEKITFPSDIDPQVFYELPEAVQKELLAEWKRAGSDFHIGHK
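Fluorescent replication assay read twice, at 0 min and 10 min after adding 50 nM (final) substrate. Enzyme (10 nM) and compounds were first incubated 15 min at room temperature; enzyme-free buffer wells were negative controls.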
Pol beta inh – qHTS Assay for Inhibitors of DNA Polymerase Beta; AID 485314, 2010; Pol beta primer extension/strand displacement, fluorescence kinetic; Potency, µM (highest dose often 114 µM), inactives show top-dose activity change, negative = inhibition, most hits filed as inhibitors; actives 1.3% (n = 340,000); P06746; further: on the % scale 0 is the no-effect control and ±100 the full control effect
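Homogeneous kinetic assay of primer extension and strand displacement by 10 nM Pol beta, preincubated 15 min at room temperature with compound before 50 nM substrate (final) was added. Read at 0 and 10 min; four-parameter Hill fit.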
TbPGK inh – qHTS for inhibitors of Phosphogylcerate Kinase: Hit Validation Screen; shares compounds with Pol kappa inh; TbPGK coupled GAPDH assay, Kinase-Glo luminescence; Potency, µM (doses to about 57.5 µM), for the others: at the highest dose activity change, negative = inhibition, actives largely listed as inhibitors; actives 79% (n = 500); AID 686980, 2013; further: on the % scale 0 is the no-effect control and ±100 the full control effect; nearly all actives have a fitted effect of over 65% in size
Pol iota confirm – qHTS for Inhibitors of Polymerase Iota: Confirmatory Assay for Cherry-picked Compounds; actives 77% (n = 1,500); Potency, µM, actives largely listed as inhibitors; Pol iota primer extension, TAMRA/BHQ fluorescence; AID 720496, 2013; shares compounds with Pol kappa inh
Numbers without * were called inactive; [ ] = dose if it differs, or a comment. Shown are actives, neighbours in structure and some others; about 2.4% of the full set was active somewhere. The call rests on the fitted dose curve; in most records, active means well fitted curve in the direction sought with a large enough effect; inconclusive means small, poorly fitted or top-dose-only effect, or another doubt; inactive means no such curve, though single readings can be large; an effect the other way counts as inactive or inconclusive. Potency means the concentration at half of the fitted maximal effect.

Results for CCOc1ccc(OCC(=O)Nc2nccs2)cc1 ?
TDP1 block: 0%; POLH inh: -14%; Pol kappa inh: 4%; FEN1 inhibitor: -3%; Pol iota inh: -1%; Pol beta inh: 0%; TbPGK inh: 13µM*

How did COc1ccc(/C=C/c2cnccn2)cc1OC do in these assays?
Pol kappa inh: -25%; FEN1 inhibitor: -3%; Pol iota inh: 8%

Results for Clc1ccc(CCNc2nc3cc(Cl)c(Cl)cc3n3cnnc23)cc1 ?
TDP1 block: 2%; POLH inh: -4%; Pol kappa inh: 10%; FEN1 inhibitor: -4%; Pol iota inh: 32%; Pol beta inh: 21%

What do the screens show for `O=C(c1ccc(=O)oc1)N1CCOCC1`?
POLH inh: 1.8µM*; Pol kappa inh: 50µM*; FEN1 inhibitor: 32µM*; Pol iota inh: inconclusive; Pol beta inh: 5µM*; TbPGK inh: 4.1µM*

Results for CC(N)=Nc1ccc([N+](=O)[O-])cc1 ?
TDP1 block: -6%; POLH inh: -8%; Pol kappa inh: -4%; FEN1 inhibitor: -9%; Pol iota inh: 15%; Pol beta inh: 37%

Results for C#CCOCCOCCOCCNc1nc(N2CCOCC2)nc(N2CCN(C(=O)Cn3cc(CCCN=C(N)N)nn3)CC2)n1 ?
TDP1 block: 4%; POLH inh: 1%; Pol kappa inh: 2%; FEN1 inhibitor: -1%; Pol iota inh: -16%; Pol beta inh: -6%

Results for O=C(Nc1nc2ccccc2[nH]1)c1ccccc1F ?
TDP1 block: 5%; POLH inh: -17%; Pol kappa inh: 3%; FEN1 inhibitor: 7%; Pol iota inh: 21%; Pol beta inh: 19%; TbPGK inh: 8.2µM*

How did Cc1ccc(NC(=O)CS(=O)CC(=O)Nc2ccc(N3CCOCC3)cc2)cc1Cl (stereo not given) do in these assays?
TDP1 block: 0%; POLH inh: inconclusive; Pol kappa inh: inconclusive; FEN1 inhibitor: inconclusive; Pol iota inh: 18µM*; Pol beta inh: 25µM*; Pol iota confirm: inconclusive

How did C/C=C(\C)C(=O)Nc1cccc(C2=NOC3(C2)C[C@@H](C(N)=O)N(C(=O)/C(C)=C/C)C3)c1 (stereo not given in full) do in these assays?
TDP1 block: 0%; POLH inh: -14%; Pol kappa inh: 4%; FEN1 inhibitor: -1%; Pol iota inh: 16%; Pol beta inh: 14%

Results for COc1cccc(-c2nnc3n2N=C(c2ccc(OC)cc2OC)CS3)c1 ?
TDP1 block: 17%

Results for COc1ccc(CCNC(=O)CC2SC(=NCCc3ccccc3)NC2=O)cc1OC (stereo not given) ?
TDP1 block: 8%; POLH inh: 0%; Pol kappa inh: -8%; FEN1 inhibitor: -7%; Pol iota inh: 48%; Pol beta inh: 5%

What do the screens show for `COc1ccc2nc(NC(=O)c3ccoc3C)sc2c1`?
TDP1 block: 3%; POLH inh: 5%; Pol kappa inh: -10%; FEN1 inhibitor: -10%; Pol iota inh: -10%[58.9 µM]; Pol beta inh: -1%; TbPGK inh: 10µM*

What do the screens show for `N#Cc1nc(Nc2ccc(-c3ccccc3)cc2)nc(NC2CCCC2)n1`?
TDP1 block: 1%

What do the screens show for `O=C(N/N=C\c1ccc(OC(=O)c2cccs2)cc1)c1ccc(Cl)cc1`?
TDP1 block: 3%; POLH inh: 3.2µM*; Pol kappa inh: -7%; FEN1 inhibitor: -35%; Pol iota inh: inconclusive; Pol beta inh: 3.2µM*; Pol iota confirm: inconclusive

Results for O=C1C=C(N2CCOCC2)c2cccc3cccc1c23 ?
POLH inh: -11%

Results for COc1ccc(CCNC(=O)C(=O)NCC(c2cccs2)S(=O)(=O)c2ccc(F)cc2)cc1 (stereo not given) ?
TDP1 block: 5%; POLH inh: -16%; Pol kappa inh: -4%[60.1 µM]; FEN1 inhibitor: 9%; Pol iota inh: 0%; Pol beta inh: -2%

Results for O=C(CNc1cccc2ccccc12)N/N=C/C=C/c1ccco1 ?
TDP1 block: 9%; POLH inh: -19%; Pol kappa inh: -7%; FEN1 inhibitor: 3%; Pol iota inh: 56%; Pol beta inh: 8%

Results for c1ccc2nccnc2c1 ?
Pol kappa inh: -2%; FEN1 inhibitor: -19%; Pol iota inh: -20%

What do the screens show for `O=C(N/N=C\c1ccc([N+](=O)[O-])o1)c1ccc(O)cc1`?
TDP1 block: -6%[56.1 µM]; Pol kappa inh: inconclusive

How did COc1ccc(C(C[N+](=O)[O-])c2c(C)[nH]n(-c3ccccc3)c2=O)cc1 (stereo not given) do in these assays?
POLH inh: -13%; Pol kappa inh: -10%; FEN1 inhibitor: inconclusive; Pol iota inh: 1.6µM*; Pol beta inh: -2%; Pol iota confirm: 67*

What do the screens show for `CCC(=O)OC1(C)C(=O)C2=COC(c3ccc(OC)cc3)=CC2=C(Br)C1=O` (stereo not given)?
TDP1 block: -2%; POLH inh: 45µM*; Pol kappa inh: inconclusive; FEN1 inhibitor: -14%; Pol iota inh: inconclusive; Pol beta inh: inconclusive; TbPGK inh: 21µM*

How did O=C(N/N=C/c1cccc([N+](=O)[O-])c1)c1cc2c(ccc3ccccc32)o1 do in these assays?
TDP1 block: inconclusive; POLH inh: inconclusive; Pol kappa inh: 0%; FEN1 inhibitor: -12%; Pol iota inh: inconclusive; Pol beta inh: 20%; Pol iota confirm: 47*
